Inconclusive results are not listed. The source made the active and inactive calls.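 How the source made its calls, unless noted: active means cell viability at or below a set limit in both duplicate runs, the limit being the all-compound median minus 4 SD (cut at about 23% in these data, passing the limit was not always enough); inconclusive means no clear call, values can overlap the other calls; inactive means the rest.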
How the values were obtained:
[1] = Her2 expression decrease, cell viability multiplex – SKBR3 breast tumor cells, AlphaScreen, ATP viability, primary screen (AID 461;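 active means Her2 level under about 52% in both replicate screens, with viability over 70% of control, limit read from the data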;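 on Her2 level: lower value means less Her2 protein in the cells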;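 on viability: percent of carrier control wells set as 100% viability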); details: SKBR3 Her2 protein level, 18-24 h, measured here: SKBR3 viability, ATP luminescence, at 10 µM
[2] = biological target: Receptor tyrosine-protein kinase erbB-2 (Homo sapiens) (UniProt P04626); assay: as above; details: 18-24 h, at 10 µM, stronger effect = lower value
Receptor tyrosine-protein kinase erbB-2 (Homo sapiens), sequence (P04626 whole entry, looked up): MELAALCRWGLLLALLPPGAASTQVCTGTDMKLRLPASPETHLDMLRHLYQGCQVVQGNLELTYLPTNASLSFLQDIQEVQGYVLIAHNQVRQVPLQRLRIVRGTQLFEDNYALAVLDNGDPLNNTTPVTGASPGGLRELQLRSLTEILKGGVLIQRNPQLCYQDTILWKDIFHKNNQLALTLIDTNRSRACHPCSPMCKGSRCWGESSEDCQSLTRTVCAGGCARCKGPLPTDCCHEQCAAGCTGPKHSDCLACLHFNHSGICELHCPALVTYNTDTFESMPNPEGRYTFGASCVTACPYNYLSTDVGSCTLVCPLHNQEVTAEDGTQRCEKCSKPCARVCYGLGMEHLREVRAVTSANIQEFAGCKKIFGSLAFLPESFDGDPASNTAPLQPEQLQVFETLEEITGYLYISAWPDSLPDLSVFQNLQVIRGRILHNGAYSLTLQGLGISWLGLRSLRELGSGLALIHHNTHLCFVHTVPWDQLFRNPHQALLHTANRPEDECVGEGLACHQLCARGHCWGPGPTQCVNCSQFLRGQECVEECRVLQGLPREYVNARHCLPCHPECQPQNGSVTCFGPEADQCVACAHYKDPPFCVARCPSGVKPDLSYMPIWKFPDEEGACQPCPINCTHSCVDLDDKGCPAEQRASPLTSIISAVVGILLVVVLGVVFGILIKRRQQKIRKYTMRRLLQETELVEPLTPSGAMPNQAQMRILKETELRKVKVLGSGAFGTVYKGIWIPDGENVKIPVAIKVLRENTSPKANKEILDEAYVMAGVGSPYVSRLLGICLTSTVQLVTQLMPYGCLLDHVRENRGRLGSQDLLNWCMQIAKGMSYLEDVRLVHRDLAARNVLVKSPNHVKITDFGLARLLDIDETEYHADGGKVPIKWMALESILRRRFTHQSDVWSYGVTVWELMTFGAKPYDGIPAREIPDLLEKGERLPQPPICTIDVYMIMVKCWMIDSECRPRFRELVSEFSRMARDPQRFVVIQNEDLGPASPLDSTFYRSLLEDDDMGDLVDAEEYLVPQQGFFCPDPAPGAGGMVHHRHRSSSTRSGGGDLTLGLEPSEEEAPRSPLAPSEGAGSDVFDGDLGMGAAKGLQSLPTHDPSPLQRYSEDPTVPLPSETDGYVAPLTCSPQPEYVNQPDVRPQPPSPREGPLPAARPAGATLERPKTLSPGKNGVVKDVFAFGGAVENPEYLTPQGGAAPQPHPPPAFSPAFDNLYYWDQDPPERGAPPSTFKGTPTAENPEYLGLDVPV

[3] = reduced viability of SK-BR-3 breast cancer cells – cell-based, 24 h, human, pilot screen (AID 572;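 active means viability at or below 10% of carrier control in both of two separate runs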;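 further: compound exposure lasted between 18 and 24 h rather than exactly 24 h; 100% = carrier-treated control wells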); details: SK-BR-3 viability, CellTiter-Glo luminescence, at 10 µM, stronger effect = lower value
[4] = HUVEC growth inhibition – cell-based, human, primary screen (AID 575;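 active means viability at or below 30% in both replicate assays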;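 further: 100% = median of untreated cell wells with 0.1% DMSO on each plate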); details: HUVEC proliferation, CellTiter-Glo luminescence, 72 h; at 10 µM; stronger effect = lower value
[5] = H69AR cell proliferation blockers – human, duplicate replicates, primary screen (AID 580;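 active means viability at or under a set limit in both replicates, limit being median viability minus 3 SD, cut at about 48% in these data, passing the limit was not always enough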;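 further: 100% = mean luminescence of untreated wells and 0% = no signal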); details: H69AR lung tumor cells viability, ATP luminescence, 72 h; at 10 µM; stronger effect = lower value
[6] = MRP1 drug-resistance reversers in H69AR cells – cell-based, doxorubicin co-treatment, pilot screen (AID 601;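 active means viability loss from added drug above about 55%, and viability with drug at most 40%, in both replicates, limit read from the data, passing the limit was not always enough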); details: CellTiter-Glo, 72 h, at 10 µM; for differential viability (reversal): stronger effect = higher value
[7] = yeast transport mutant growth inhibition pilot in 384-well plates, post-Golgi transport modulator project (AID 636; in the data active means inhibition above about 31%); details: absorbance 615 nm, about 18 h, stronger effect = higher value
[8] = growth suppression of yeast trafficking mutant, preliminary HTS, modulators of trafficking downstream of Golgi apparatus project, 1536-format plate, OD 615 nm (AID 637; in the data active means inhibition above about 30%); details: yeast transport mutant growth, absorbance 615 nm, 18 h; stronger effect = higher value
[9] = S. cerevisiae growth inhibition in permissive medium (OD615), pilot counter-assay for S. cerevisiae lifespan shortening project, permissive growth control (AID 705;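 active means growth inhibition above 25% in both replicates, a cutoff set 3 SD above the mean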); details: OD615, 24 h, at 10 µM, stronger effect = higher value
[10] = S. cerevisiae growth inhibition in restrictive medium, OD615, pilot screen, restrictive growth control, yeast lifespan reduction project (AID 706;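 active means growth inhibition above a set limit, 3 SD over mean compound inhibition, in both replicates, cut at about 43% in these data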;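 further: modified DeaD lifespan yeast strain shifted to restrictive glucose medium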); details: OD615, 48 h, at 10 µM, stronger effect = higher value
[11] = doxorubicin toxicity protection in MRP-1 cells – H69AR cells, CellTiter-Glo, duplicate, MRP-1 activator project, pilot screen (AID 807;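 active means viability increase at or above a cutoff of the median across tested compounds plus 3 SD, cut at about 8.5% in these data, passing the limit was not always enough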;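 further: compound pretreatment 18-22 h then 72 h combined with doxorubicin; 0% = doxorubicin alone and 100% = vehicle without doxorubicin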); details: H69AR viability with doxorubicin, CellTiter-Glo luminescence; at 10 µM; stronger effect = higher value
[12] = viability of HCT116 without oncogenic beta-catenin – human colon tumor cells, pilot screen (AID 823); details: HCT116 beta-catenin knockout viability, CellTiter-Glo, 60 h; at 10 µM; stronger effect = lower value;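 further: 0% = wells killed by 20 µM Hyamine and 100% = untreated DMSO cell wells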
[13] = viability of PTEN-null HCT116 cells – cell-based, HCT116 clonal line, CellTiter-Glo, pilot screen (AID 824;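 active means viability at or below 27.92% in each of two runs, the all-compound median minus 4 SD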;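 further: 0% = 20 µM Hyamine control and 100% = vehicle cell control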); details: HCT116 PTEN-deleted viability, 60 h, at 10 µM, stronger effect = lower value
[14] = RAM pathway blockade in budding yeast – dse1pr::URA3 reporter, 5-FOA selection, pilot screen (AID 869;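 active means inhibition over a set limit, the all-compound mean plus 3 SD, in both replicate runs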;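 further: 0% = DMSO wells with no growth and 100% = 10 µM 1-NA-PP1 with full growth; RAM network block rescues cells from 5-FOA so hits raise OD615 growth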); details: S. cerevisiae dse1pr::URA3 5-FOA growth, OD615, 2 d; at 10 µM; stronger effect = higher value; strain carries analog-sensitive mutant Cbk1 kinase
[15] = RAM signaling pathway blockade in yeast – S. cerevisiae, Pdr1DBD-CYC8 efflux-inhibited sensitized strain, primary screen (AID 1298;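 active means RAM network inhibition above 8.4% in each of two replicates, 3 SD over the compound average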;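 further: 0% = DMSO untreated cells without growth and 100% = 10 µM 1-NA-PP1 full growth; higher means more yeast growth rescued from 5-FOA killing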); details: S. cerevisiae cbk1-as DSE1-URA3 strain, 5-FOA growth OD615, 2 d; at 50 µM; stronger effect = higher value
[16] = H69AR cells + 2 uM doxorubicin, measured here: viability with 2 uM doxorubicin, stronger effect = lower value
[17] = H69AR cells, compound alone cytotoxicity

CC1CCCCN1CCNC(=O)C1CCN(S(=O)(=O)c2cccc3cccnc23)CC1 (stereo not given)
inactive: Her2 level [2] 96.5% | viability [3] 97% | viability [4] 112% | viability [5] 100% | differential viability (reversal) ([6]; H69AR cells + 2 uM doxorubicin) 4.43% | inhibition [7] -2.53% | inhibition [8] -2.46% | growth inhibition [9] 8.94% | growth inhibition [10] -2.71% | viability increase [11] -3.57% | viability [12] 101% | viability [13] 97.9% | inhibition [14] 2.46% | RAM network inhibition [15] 6.99%
95.8%: viability [6, 16]
97%: viability [1]
100%: viability [6, 17]

CCOC(=O)N1CCN(C(=O)CSc2nnc(COc3ccccc3)o2)CC1
88.2%: viability [6, 16]
97.2%: viability [6, 17]
92.5%: viability [1]
inactive: Her2 level [2] 89.5% | viability [3] 92.5% | viability [4] 95.2% | viability [5] 97.2% | differential viability (reversal) ([6]; H69AR cells + 2 uM doxorubicin) 9.01% | inhibition [7] 2.67% | inhibition [8] -7.21% | growth inhibition [9] -8.08% | growth inhibition [10] 1.67% | viability increase [11] 1.41% | viability [12] 99.4% | viability [13] 100% | inhibition [14] -0.34% | RAM network inhibition [15] 7.1%

COc1ccccc1NC(=O)N1CCN(c2cccc(C(F)(F)F)c2)CC1
95.2%: viability [6, 17]
78.2%: viability [6, 16]
89%: viability [1]
inactive: Her2 level [2] 98.5% | viability [3] 89% | viability [4] 78.1% | viability [5] 95.2% | differential viability (reversal) ([6]; H69AR cells + 2 uM doxorubicin) 16.9% | inhibition [7] -3.11% | inhibition [8] -10.3% | growth inhibition [9] -10.8% | growth inhibition [10] 3.75% | viability increase [11] 2.13% | viability [12] 89.5% | viability [13] 84.7% | inhibition [14] 0.115% | RAM network inhibition [15] 2.91%

CC1CCc2nn(CC(=O)NCCN3CCCCC3C)cc2C1 (stereo not given)
85%: viability [1]
inactive: Her2 level [2] 104% | viability [3] 85% | viability [4] 103% | viability [5] 90% | differential viability (reversal) ([6]; H69AR cells + 2 uM doxorubicin) -2.58% | inhibition [7] -2.18% | inhibition [8] 0.83% | growth inhibition [9] 0.05% | growth inhibition [10] -11% | viability increase [11] -1.56% | viability [12] 101% | viability [13] 98.5% | inhibition [14] 2.96% | RAM network inhibition [15] 1.89%
92.6%: viability [6, 16]
90%: viability [6, 17]

CC(=O)N(C(C)=O)c1ncc2c([nH]c3ccccc32)c1C#N
81.9%: viability [6, 16]
inactive: Her2 level [2] 95% | viability [3] 106% | viability [4] 53.4% | viability [5] 61.4% | differential viability (reversal) ([6]; H69AR cells + 2 uM doxorubicin) -20.5% | inhibition [7] -8.13% | inhibition [8] -7.26% | growth inhibition [9] -10.9% | growth inhibition [10] -11.2% | viability increase [11] -7.26% | viability [12] 66.9% | viability [13] 64.7% | inhibition [14] 1.25% | RAM network inhibition [15] 6.06%
106%: viability [1]
61.4%: viability [6, 17]

COc1ccc(C(NC(=O)c2ccco2)c2ccc(OC)c(OC)c2)cc1 (stereo not given)
93%: viability [1]
inactive: Her2 level [2] 84% | viability [3] 93% | viability [4] 89.2% | viability [5] 96.2% | differential viability (reversal) ([6]; H69AR cells + 2 uM doxorubicin) 15.1% | inhibition [7] -8.11% | inhibition [8] -3.17% | growth inhibition [9] -14.2% | growth inhibition [10] -19.3% | viability increase [11] -4.05% | viability [12] 98.2% | viability [13] 96.4% | inhibition [14] 1.3% | RAM network inhibition [15] 2.41%
96.2%: viability [6, 17]
81.1%: viability [6, 16]

Cc1cc(C)n2nc(S(=O)(=O)N(C)c3ccccc3)nc2n1
94.5%: viability [6, 17]
93.9%: viability [6, 16]
inactive: Her2 level [2] 102% | viability [3] 103% | viability [4] 88.2% | viability [5] 94.5% | differential viability (reversal) ([6]; H69AR cells + 2 uM doxorubicin) 0.67% | inhibition [7] -5.6% | inhibition [8] 4.17% | growth inhibition [9] -16.1% | growth inhibition [10] -13.7% | viability increase [11] -1.5% | viability [12] 104% | viability [13] 98.1% | inhibition [14] 3.53% | RAM network inhibition [15] 1.62%
103%: viability [1]

CCn1c(=O)cc(OCC(=O)Nc2nc(C)cs2)c2ccccc21
inactive: Her2 level [2] 84.5% | viability [3] 83.5% | viability [4] 61.6% | viability [5] 94.8% | differential viability (reversal) ([6]; H69AR cells + 2 uM doxorubicin) 2.11% | inhibition [7] -3.73% | inhibition [8] -1.67% | growth inhibition [9] -10.5% | growth inhibition [10] -9.12% | viability increase [11] -2.41% | viability [12] 93.2% | viability [13] 86.9% | inhibition [14] 1.33% | RAM network inhibition [15] 2.84%
83.5%: viability [1]
94.8%: viability [6, 17]
92.7%: viability [6, 16]

CCc1ccccc1N1CC23C=CC(O2)C(C(=O)O)C3C1=O (stereo not given)
89.3%: viability [6, 16]
inactive: Her2 level [2] 93.5% | viability [3] 102% | viability [4] 101% | viability [5] 86.7% | differential viability (reversal) ([6]; H69AR cells + 2 uM doxorubicin) -2.65% | inhibition [7] -7.2% | inhibition [8] 0.83% | growth inhibition [9] 1.68% | growth inhibition [10] -5.72% | viability increase [11] 1.1% | viability [12] 96% | viability [13] 102% | inhibition [14] 0.365% | RAM network inhibition [15] 1.2%
102%: viability [1]
86.7%: viability [6, 17]

COc1ccc(C(=O)NCc2nc3ccccc3[nH]2)cc1OC
110%: viability [1]
107%: viability [6, 17]
inactive: Her2 level [2] 115% | viability [3] 110% | viability [4] 101% | viability [5] 107% | differential viability (reversal) ([6]; H69AR cells + 2 uM doxorubicin) 16.6% | inhibition [7] -3.6% | inhibition [8] -6.67% | growth inhibition [9] -9.82% | growth inhibition [10] -15% | viability increase [11] 0.84% | viability [12] 102% | viability [13] 98.2% | inhibition [14] 2.96% | RAM network inhibition [15] 6.63%
90.2%: viability [6, 16]

Source: PubChem BioAssay
